This is an account of results in PubChem BioAssay.

In test [1] the test system is Plasmodium falciparum Sir2 (PF13_0152, Sir2A). Description: Plasmodium falciparum Sir2A binding compounds – biochemical, small-molecule microarray, 635 nm fluorescence, primary screen (AID 1098).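 Further: score merges spot fluorescence intensity with its signal-to-noise ratio.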 The following applies: fluorescence 635 nm, higher = more signal.
A short description of test [2]: probe aDKK1 binding to arrayed compounds – biochemical, biotinylated probe, 635/667 nm fluorescence, primary screen (AID 1099).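 Further: score merges 667nm spot fluorescence with signal to noise across triplicate slides.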 The following applies: small-molecule microarray, higher = more signal.
Test [3] is described as follows: probe aCHRDL2 binding to arrayed compounds – biochemical, biotinylated probe, 635/667 nm fluorescence, primary screen (AID 1100). The following applies: small-molecule microarray, higher = more signal.
Test [4] is described as follows: change in splice reporter luminescence, either direction, cell-based, HEK293, spliceosome inhibition project, primary screen (AID 1101).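 Further: HEK293 cells carrying a splicing-competent luciferase reporter gene; test concentration not given here.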 The settings on record: HEK293 splicing luciferase reporter, 24 h, higher = more signal, called active from +8 up or from −8 down. Background: Reporter assays use an easily measured gene product as a stand-in for the process of interest.

Test [5] has as its target Fibroblast growth factor 10 (Homo sapiens) (UniProt O15520). Description: compounds binding fibroblast growth factor 10 – biochemical, small-molecule microarray, 635 nm fluorescence, primary screen (AID 1102). The settings on record: FGF10 binding, fluorescence 635 nm, higher = more signal.
The test system of test [6] is glycogen synthase kinase-3 (GSK3A per assay name; protocol says GSK3B). The test is described as follows: compounds binding glycogen synthase kinase-3 – biochemical, small-molecule microarray, 635 nm fluorescence, GSK3A, primary screen (AID 1103). Further: the record names both GSK3A and GSK3B. The following applies: fluorescence 635 nm, higher = more signal.
For test [7], the target named is Epidermal growth factor receptor (Homo sapiens) (UniProt P00533). Description: compounds binding epidermal growth factor receptor – biochemical, small-molecule microarray, 635 nm fluorescence, primary screen (AID 1104).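 Further: score merges 667 nm emission intensity with spot signal to noise over triplicate slides.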 The following applies: EGFR binding, higher = more signal.
Sequence of Epidermal growth factor receptor (Homo sapiens) (P00533 whole entry, looked up): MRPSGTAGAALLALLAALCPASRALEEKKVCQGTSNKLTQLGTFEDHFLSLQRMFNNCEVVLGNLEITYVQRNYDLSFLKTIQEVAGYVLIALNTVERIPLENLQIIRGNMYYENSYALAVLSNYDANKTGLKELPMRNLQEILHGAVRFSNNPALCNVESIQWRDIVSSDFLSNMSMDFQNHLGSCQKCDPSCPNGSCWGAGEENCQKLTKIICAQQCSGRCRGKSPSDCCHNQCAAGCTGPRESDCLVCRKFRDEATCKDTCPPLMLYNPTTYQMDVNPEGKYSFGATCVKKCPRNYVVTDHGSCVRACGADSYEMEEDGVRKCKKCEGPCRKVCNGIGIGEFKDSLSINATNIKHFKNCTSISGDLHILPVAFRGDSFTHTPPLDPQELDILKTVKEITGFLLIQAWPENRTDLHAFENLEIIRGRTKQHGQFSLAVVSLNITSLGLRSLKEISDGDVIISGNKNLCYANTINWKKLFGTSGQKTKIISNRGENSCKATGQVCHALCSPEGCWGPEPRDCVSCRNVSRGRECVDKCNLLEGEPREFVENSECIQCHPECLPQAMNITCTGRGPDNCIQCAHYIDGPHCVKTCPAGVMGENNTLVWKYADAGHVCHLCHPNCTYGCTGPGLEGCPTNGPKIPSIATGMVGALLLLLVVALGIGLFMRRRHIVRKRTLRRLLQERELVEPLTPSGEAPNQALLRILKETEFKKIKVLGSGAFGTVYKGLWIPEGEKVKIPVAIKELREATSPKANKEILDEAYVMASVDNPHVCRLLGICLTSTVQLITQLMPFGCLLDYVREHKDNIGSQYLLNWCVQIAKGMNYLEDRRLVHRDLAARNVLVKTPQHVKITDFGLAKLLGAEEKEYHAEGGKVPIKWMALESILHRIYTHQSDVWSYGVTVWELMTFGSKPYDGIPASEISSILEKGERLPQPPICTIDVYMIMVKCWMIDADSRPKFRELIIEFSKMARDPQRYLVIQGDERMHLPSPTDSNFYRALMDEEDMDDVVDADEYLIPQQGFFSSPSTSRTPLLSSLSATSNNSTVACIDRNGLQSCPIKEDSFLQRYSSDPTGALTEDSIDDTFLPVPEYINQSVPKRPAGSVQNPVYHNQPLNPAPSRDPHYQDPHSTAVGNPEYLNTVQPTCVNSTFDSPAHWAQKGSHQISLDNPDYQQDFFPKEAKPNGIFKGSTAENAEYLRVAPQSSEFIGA
For test [8], the target named is Follistatin-related protein 3 (Homo sapiens) (UniProt O95633). Description: compounds binding follistatin-related protein 3 – biochemical, small-molecule microarray, 635 nm fluorescence, primary screen (AID 1105).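 Further: score merges emission near 667 nm and signal to noise per printed spot across three slides.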 The settings on record: FSTL3 binding, higher = more signal.
Sequence of Follistatin-related protein 3 (Homo sapiens) (O95633 whole entry, looked up): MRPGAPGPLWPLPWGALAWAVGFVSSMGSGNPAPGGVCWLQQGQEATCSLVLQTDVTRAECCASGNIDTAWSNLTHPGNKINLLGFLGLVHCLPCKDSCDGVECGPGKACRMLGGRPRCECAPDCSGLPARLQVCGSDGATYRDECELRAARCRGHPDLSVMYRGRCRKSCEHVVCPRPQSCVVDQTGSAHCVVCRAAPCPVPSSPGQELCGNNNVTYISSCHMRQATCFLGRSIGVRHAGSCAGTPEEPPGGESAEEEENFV
For test [9], the target named is Dickkopf-related protein 1 (Homo sapiens) (UniProt O94907). Description: small molecules binding DKK1 protein – biochemical, small-molecule microarray, 635 nm fluorescence scan, primary screen (AID 1106).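 Further: score merges emission near 667 nm with signal to noise over three replicate slides.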 The following applies: higher = more signal.
Sequence of Dickkopf-related protein 1 (Homo sapiens) (O94907 whole entry, looked up): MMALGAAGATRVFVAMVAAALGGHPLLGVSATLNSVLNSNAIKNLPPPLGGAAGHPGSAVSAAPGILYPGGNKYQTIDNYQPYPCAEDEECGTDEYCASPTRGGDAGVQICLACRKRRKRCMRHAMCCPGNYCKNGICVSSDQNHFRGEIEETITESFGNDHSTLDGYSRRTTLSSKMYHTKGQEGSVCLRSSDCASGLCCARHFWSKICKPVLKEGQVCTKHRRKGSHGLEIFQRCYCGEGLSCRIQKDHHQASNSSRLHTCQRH
Test [10] relates to Inhibin beta A chain (activin A). The test is described as follows: small molecules binding activin A – biochemical, small-molecule microarray, 635 nm fluorescence scan, primary screen (AID 1107).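 Further: mouse activin A protein probed at 4.33 µg/mL on printed slides; score merges bound-protein fluorescence near 667 nm with spot signal-to-noise.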 The following applies: INHBA, higher = more signal.
Test [11] concerns Human papillomavirus type 1a protein E7 (residues 44-93). Description: small molecules binding HPV E7 44-93 – biochemical, small-molecule microarray, residues 44-93, 635 nm fluorescence, primary screen (AID 1108).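 Further: E7 fragment applied at 1 µg/mL in TBST for 1 h at 4 C; score combines spot fluorescence with its signal to noise ratio.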 The following applies: fluorescence 635 nm, higher = more signal.
Test [12] is described as follows: hepatitis C replication reporter changes, two-sided – Huh7 cells, luciferase reporter, HCV replication inhibitor project, primary screen (AID 1109).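 Further: huh7 hepatoma cells harbouring a luciferase neomycin HCV replicon reporter; luciferase luminescence as measure of HCV replicon replication; test concentration not given here.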 The following applies: Huh7 HCV replicon luciferase reporter, 48 h; higher = more signal.
Test [13] concerns the target Left-right determination factor 2 (Homo sapiens) (UniProt O00292). The test is described as follows: small molecules binding LEFTY2 protein – biochemical, small-molecule microarray, 635 nm fluorescence scan, primary screen (AID 1110). The settings on record: higher = more signal.
In test [14] the target is Calmodulin-1 (Homo sapiens) (UniProt P0DP23). The test is described as follows: small molecules binding calmodulin-1 with EGTA – biochemical, small-molecule microarray, Cy5-labelled CALM1, profiling panel (AID 1111).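 Further: labelled calmodulin applied in Tris saline Tween buffer holding calcium plus EGTA and DTT.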 The following applies: Cy5-CALM1 binding fluorescence, higher = more signal.
Test [15] has the same target. Description: small molecules binding Ca-loaded calmodulin-1 – biochemical, small-molecule microarray, Cy5-labelled CALM1, plus calcium, artefact control for SMM control-protein annotation, profiling panel (AID 1112).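 Further: score merges spot fluorescence with signal to noise from triplicate slides.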 The settings on record: Cy5-CALM1 binding fluorescence, higher = more signal.
Test [16] in a line: probe aWnt5a binding to arrayed compounds – biochemical, biotinylated probe, 635/667 nm fluorescence, primary screen (AID 1113).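 Further: score merges 667 nm fluorescence intensity with signal-to-noise per printed feature.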 The settings on record: small-molecule microarray, higher = more signal.
Test [17] can be described thus: probe aShh binding to arrayed compounds – biochemical, biotinylated probe, 635/667 nm fluorescence, primary screen (AID 1114).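 Further: probe is biotin-labelled aShh protein from a stem cell growth factor screen; measures binding of labelled protein to compounds printed on the slide; score merges feature fluorescence at 667 nm with signal-to-noise.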 The settings on record: small-molecule microarray, higher = more signal.
Test [18] is described as follows: probe aNog binding to arrayed compounds – biochemical, biotinylated probe, 635/667 nm fluorescence, primary screen (AID 1115).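 Further: probe is biotinylated aNog protein used at 0.15 µg/mL for 1 h at 4 C; z-score combines 667 nm fluorescence of each spot with its signal to noise.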 The following applies: small-molecule microarray, higher = more signal.
Test [19] has as its target Torsin-1A-interacting protein 1 (Homo sapiens) (UniProt Q5JTV8). The test is described as follows: compound microarray binding of lysate hLAP1 – cell lysate, small-molecule microarray, COS7 lysate, 635/667 nm fluorescence, primary screen (AID 1116). The following applies: 635 nm fluorescence, higher = more signal.
Test [20] addresses Alpha-bungarotoxin (Bungarus multicinctus) (UniProt P60615). The test is described as follows: compounds binding labelled alpha-BTX control protein – biochemical, small-molecule microarray, Alexa647 label, 635/667 nm fluorescence, artefact control for SMM control protein annotation, profiling panel (AID 1117). The following applies: alpha-BTX-A647 binding fluorescence, higher = more signal.

Molecules are shown by their SMILES. The source made the active and inactive calls.

Sequence of Fibroblast growth factor 10 (Homo sapiens) (O15520 whole entry, looked up): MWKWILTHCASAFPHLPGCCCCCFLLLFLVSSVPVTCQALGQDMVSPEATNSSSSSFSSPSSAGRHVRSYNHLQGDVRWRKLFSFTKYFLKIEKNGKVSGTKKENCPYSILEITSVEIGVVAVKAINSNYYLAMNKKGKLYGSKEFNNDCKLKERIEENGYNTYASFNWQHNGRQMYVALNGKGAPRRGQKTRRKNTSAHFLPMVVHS
Sequence of Left-right determination factor 2 (Homo sapiens) (O00292 whole entry, looked up): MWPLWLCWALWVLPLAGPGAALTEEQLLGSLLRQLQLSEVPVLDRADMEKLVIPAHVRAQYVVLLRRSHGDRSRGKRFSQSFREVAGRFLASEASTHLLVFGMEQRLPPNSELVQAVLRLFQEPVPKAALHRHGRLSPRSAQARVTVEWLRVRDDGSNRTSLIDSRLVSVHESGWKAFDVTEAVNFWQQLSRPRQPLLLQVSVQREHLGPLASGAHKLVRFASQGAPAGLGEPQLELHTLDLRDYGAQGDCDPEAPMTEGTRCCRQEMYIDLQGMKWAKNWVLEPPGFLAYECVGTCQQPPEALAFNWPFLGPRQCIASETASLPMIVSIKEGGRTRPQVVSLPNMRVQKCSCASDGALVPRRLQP
Sequence of Alpha-bungarotoxin (Bungarus multicinctus) (P60615 whole entry, looked up): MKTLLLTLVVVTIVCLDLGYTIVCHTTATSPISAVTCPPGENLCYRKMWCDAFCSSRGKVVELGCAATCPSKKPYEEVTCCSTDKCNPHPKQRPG
Sequence of Torsin-1A-interacting protein 1 (Homo sapiens) (Q5JTV8 whole entry, looked up): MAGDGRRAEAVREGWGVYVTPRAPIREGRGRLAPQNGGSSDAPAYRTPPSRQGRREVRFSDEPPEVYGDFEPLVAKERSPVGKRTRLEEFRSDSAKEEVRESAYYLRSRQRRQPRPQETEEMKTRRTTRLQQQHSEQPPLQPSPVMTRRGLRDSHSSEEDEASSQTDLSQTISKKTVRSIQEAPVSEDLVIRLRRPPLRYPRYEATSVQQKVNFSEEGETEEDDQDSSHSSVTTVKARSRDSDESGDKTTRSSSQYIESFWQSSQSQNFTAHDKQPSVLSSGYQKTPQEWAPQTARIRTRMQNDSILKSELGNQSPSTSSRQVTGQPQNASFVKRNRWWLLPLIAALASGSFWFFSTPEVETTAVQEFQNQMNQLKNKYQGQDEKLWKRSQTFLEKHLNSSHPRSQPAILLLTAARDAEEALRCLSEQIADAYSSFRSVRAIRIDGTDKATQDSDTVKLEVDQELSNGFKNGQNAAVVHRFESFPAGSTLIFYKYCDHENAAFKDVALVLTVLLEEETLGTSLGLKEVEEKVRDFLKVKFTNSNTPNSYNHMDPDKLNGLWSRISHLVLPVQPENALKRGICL

For `C=C(C1=CCN(S(=O)(=O)c2ccc(C)cc2)C1)[C@@H](OC(C)=O)[C@@H]1CCCN1S(=O)(=O)c1ccccc1[N+](=O)[O-]`, the composite z-score in test [1] was 1.55; in [2] it was -0.362; in test [3], -0.254; in [5] it was 0.0611; in test [6], -0.297; in test [7], -0.0578. For the same compound, the composite z-score in [8] was -0.114; in test [9], -0.239; in test [10], 1.2; in test [11], -0.38; in [13] it was -0.0476; in [14] it was -0.765. The composite z-score in test [15] is -0.856; in test [16] it was -0.208; in test [17] it was 0.0469; in test [18], 0.353; in test [19], 0.156; in [20] it was -1.48. The z-score in test [4] is -3.24 (inactive); in test [12], -4.62.

With `COCCOC(=O)N1C(=O)[C@@]2(c3cc(C#CC4(O)CCCCCC4)ccc31)[C@H](c1ccc(O)cc1)N1[C@H](c3ccccc3)[C@H](c3ccccc3)OC(=O)[C@H]1[C@@H]2C(N)=O`, the composite z-score in test [1] stood at 0.98; in test [2], 0.106; in test [3], 0.375; in [5], 0.744; in test [6], 0.0417; in test [7], 0.0818. The composite z-score in [8] was 0.585; in test [9], 0.577; in test [10], 0.311; in test [11] it was 1.06; in test [13], -0.0539; in test [14], 2.23. The composite z-score in test [15] is 0.0903; in test [16], 0.0719; in test [17] it was -0.223; in [18] it was 0.725; in test [19] it was 0.852; in test [20] it was 1.97. Also, the z-score in test [4] was -0.652 (inactive); in test [12], -0.0511.

In the case of `COc1ccc([Si](C)(C)[C@H]2[C@H](CC(=O)N(CCO)Cc3ccccc3)O[C@@]3(C(=O)N(Cc4ccc(N5CCC5=O)cc4)c4ccccc43)[C@@H]2C)cc1`, the composite z-score in test [1] was 0.811; in test [2], 0.0433; in test [3], 0.4; in test [5], -0.802; in [6] it was -0.39; in test [7] it was -0.443. In addition, the composite z-score was -0.155 in test [8]; 0.183 in test [9]; 0.577 in test [10]; -0.403 in [11]; 0.271 in test [13]; 0.0311 in [14]. In addition, the composite z-score in [15] was 0.705; in test [16], -0.187; in test [17] it was 0.0434; in test [18], -0.231; in test [19], 1.25; in test [20], 1.33. Further, the results for the z-score in test [4] and in test [12] were -0.439 (inactive) and -3.87, respectively.

As for `COc1ccc([Si](C)(C)[C@@H]2[C@@H](CCn3cc([C@H](O)c4ccccc4)nn3)O[C@]3(C(=O)N(C)c4c(Br)cc(C)cc43)[C@H]2C)cc1`, the composite z-score is -0.384 in test [1]; 0.041 in test [2]; 0.703 in [3]; 0.0565 in test [5]; -0.755 in test [6]; -0.212 in test [7]. In addition, the composite z-score in test [8] is -0.395; in [9], -0.248; in [10], 0.206; in test [11], -1.29; in test [13], 0.287; in test [14], -0.0327. Further, the composite z-score is 0.0747 in [15]; -0.157 in [16]; -0.0991 in test [17]; -0.169 in [18]; 0.184 in test [19]; 0.178 in test [20]. The results for the z-score in [4] and in test [12] were -3.07 (inactive) and -4.23, respectively.

For `CCCNC(=O)[C@@]1(Sc2ccc(C)cc2)CC(=O)N(Cc2cc(C(F)(F)F)cc(C(F)(F)F)c2)[C@@H]1c1ccc(CO)cc1I`, the composite z-score in test [1] was 1.24; in test [2], 0.832; in test [3], 1.11; in test [5], -0.544; in test [6], -0.656; in test [7] it was -0.711. Further, the composite z-score in test [8] is -0.372; in [9], -0.799; in test [10], 1.08; in [11], -0.536; in test [13], -1.58; in test [14], 1.54. Moreover, the composite z-score was 1.11 in test [15]; -0.0512 in test [16]; 0.0141 in test [17]; 0.573 in test [18]; 1.68 in [19]; 0.521 in test [20]. The z-score is -2.39 (inactive) in test [4] and -1.41 in test [12].

Turning to `C=CC[C@@H](OC(=O)Nc1ccc(SC)cc1)c1ccc(OCCO)cc1`, the composite z-score was 1.28 in test [1]; 0.271 in test [2]; 1.29 in test [3]; 0.0292 in test [5]; -0.381 in test [6]; -1.4 in test [7]. The composite z-score was -0.805 in test [8]; -1.42 in test [9]; -0.148 in test [10]; -0.318 in test [11]; -0.952 in test [13]; -0.0326 in test [14]. The composite z-score in [15] was 0.835; in [16], -0.208; in test [17], 0.358; in test [18], 0.133; in [19] it was 1.01; in [20], -0.68. Also, the values for the z-score in test [4] and in test [12] were -1.83 (inactive) and 2.1, respectively.
